NFkB transloc pot – enhances IL-1B driven NFkB nuclear translocation; 0.3% of 94,000 active; activation, % at 2 µM; HUVEC IL-1B NFkB p65 nuclear translocation imaging;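 active = activation above 40%, about the mean plus 3 SD, also judged a hit on visual image review; inconclusive = activation above 40% but not a hit on visual review; inactive = activation not above 40% and no visual hit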;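 note: percent activation is computed from the nuclear over cytoplasmic p65 intensity ratio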
IL1B NFkB inh – blocks IL-1B driven NFkB nuclear translocation in HUVEC cells. HUVEC IL-1B NFkB p65 nuclear translocation imaging. inhibition, % at 2 µM. 0.43% of 94,000 active. AID 796;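 active = inhibition above about 30% together with a positive call from visual inspection of the well image, limit read from the data; inconclusive = inhibition above a set limit but visual check negative; inactive = inhibition not above a set limit, visual check negative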;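 note: nuclear over cytoplasmic p65 intensity ratio measured by imaging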
HUVEC tox IL1B – toxic to HUVEC cells under IL-1B stimulation | cell count reduction, % at 2 µM | HUVEC cell count loss, Hoechst imaging, IL-1B stimulated | AID 845 | 0.41% of 94,000 active;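 active = cell count reduction more than 3 SD above the screen-wide mean, cut at about 70% in these data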
Insulin prom inh – TRM-6 insulin promoter activity inhibition | TRM-6 cells (human fetal islet line), insulin promoter-eGFP reporter, imaging; reporter expression induced with tamoxifen | inhibition, % at 2 µM | 0.9% of 130,000 active | AID 1273;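 active = inhibition above the mean plus 3 SD, with well images judged a real hit on visual review, cut at about 60% in these data, passing the limit was not always enough; inconclusive = inhibition over the cutoff but images rejected on review; inactive = inhibition not above the cutoff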
Numbers stand for hits; . = inactive; ? = inconclusive; / = no result given. Most compounds without a hit are left out; they make up all but 1.4% or so of the library.

SMILES | NFkB transloc pot | IL1B NFkB inh | HUVEC tox IL1B | Insulin prom inh
O=C(c1cn(-c2ccccc2)nc1-c1ccc(F)cc1)N1CCCCC1 | / | / | / | .
Cc1c(C(=O)N2CCCC2)sc(NC(=O)c2ccco2)c1C#N | . | . | . | .
Cc1ccc(-c2cn3cccc(C)c3n2)cc1 | / | / | / | 73
CCN(CC)C(=O)c1ccc2nc(-c3ccccc3)c(-c3ccccc3)nc2c1 | / | / | / | 67
Cc1cccc2cc(C#N)c(SCCN3CCCCC3)nc12 | . | 96.9 | 84.2 | .
O=c1c(C(c2ccccc2)c2c(O)sc3ccccc3c2=O)c(O)sc2ccccc12 | . | . | . | 80
CCC(NC(=O)NCc1ccc2c(c1)OCO2)(C(F)(F)F)C(F)(F)F | . | . | . | .
COCCNC(=O)/C=C/c1c(Cl)cccc1Cl | / | / | / | 71.4
COc1cccc(-c2nn(C)c3sc(C(=O)NCc4ccc(C)o4)cc23)c1 | / | / | / | 62.5
O=C(CC1SC(=NCc2ccccc2)NC1=O)Nc1ccccc1 (stereo not given) | / | / | / | .
COc1ccc(C2=NCC(CSc3nnnn3C)S2)cc1 (stereo not given) | . | . | . | .
COc1ccc(Nc2c3c(nc4c(-c5ccccc5)c(C)nn24)CCC3)cc1 | / | / | / | 91
Cc1ccc(N=Nc2c(O)n(CN3CCOCC3)c3ccccc23)cc1 | . | . | . | .
CCc1cccc(CC)c1N1C(=O)c2cc(N3CCOCC3)c([N+](=O)[O-])cc2C1=O | / | / | / | .
O=S(=O)(Nc1ccc(N2CCCCC2)cc1)c1ccc(F)c(F)c1 | / | / | / | .
COc1cccc(C2=NCCc3cc4c(cc32)OCO4)c1OC | / | / | / | .
O=C(Oc1cccc(N2C(=O)CCC2=O)c1)c1ccccc1 | . | . | 88.6 | .
CCCn1c(NC(=O)c2ccc(Cl)c(S(=O)(=O)N3CCCC3)c2)nc2ccccc21 | . | . | . | /
CC(CCc1ccccc1)NC(=O)c1cccnc1 (stereo not given) | . | 58 | . | .
CCNc1nc(NC(C)C)nc(OCC)n1 | . | . | . | 72
CCc1ccc(NC(=O)c2cccnc2)cc1 | . | . | . | .
O=C1NC(=S)N/C1=C\c1ccc(N2CCOCC2)cc1 | / | / | / | .
Cc1cc(C)cc(OCC(=O)Nc2ccc(N3CCCC3)cc2)c1 | . | . | . | /
CCOC(=O)c1sc2nc(C)[nH]c(=S)c2c1C | / | / | / | 79
CCC(NC(=O)NCc1ccccc1)(C(F)(F)F)C(F)(F)F | / | / | / | 71.4
SMILES | NFkB transloc pot | IL1B NFkB inh | HUVEC tox IL1B | Insulin prom inh
CC(C)c1ccc(C(N)=S)cc1 | / | / | / | .
COc1ccc(C(=O)N/N=C/c2cn[nH]c2-c2ccc(OC)cc2OC)cc1 | / | / | / | 65.5
CNC(=O)CCCc1nc(-c2ccccc2Cl)no1 | 65.2 | . | . | .
Cc1c(NC(=O)CN2C(=O)NC3(CCC(C)CC3)C2=O)c(=O)n(-c2ccccc2)n1C (stereo not given) | / | / | / | .
COc1ccc(-c2[nH]ncc2/C=N/NC(=O)c2ccc(Br)cc2)c(OC)c1 | / | / | / | .
COc1cccc(NC2=NC3(CCCCC3)N=C(N)N2)c1 | . | . | . | .
C=CCOc1ccc(/C(O)=C2/C(=O)C(=O)N(CCCn3ccnc3)C2c2cccs2)cc1 (stereo not given) | . | . | . | .
CCOC(=O)c1ccc2[nH]c3c(c2c1)CCCC3C(=O)OCC (stereo not given) | . | . | . | .
CC(=O)c1sc(NC(=O)C(C)C)nc1C | . | 98 | . | .
O=C(NCCc1ccccc1)NC1CCCCC1 | . | . | . | 80
CCOC(=O)c1sc2nc(C)n(N)c(=O)c2c1C | / | / | / | .
O=C(Nc1ccc(Cl)cc1)N1CC=CCC1 | / | / | / | 63
